# GALK inh: galactokinase (human) inhibition; P51570; Purified GALK, Kinase-Glo residual ATP luminescence; Potency, µM (top dose mostly 57.5 µM), without a hit: top-dose activity change, negative = inhibition, hits mostly inhibitors; 270,000 compounds, 0.007% hits; AID 1868
# Target sequence (P51570 whole entry, looked up): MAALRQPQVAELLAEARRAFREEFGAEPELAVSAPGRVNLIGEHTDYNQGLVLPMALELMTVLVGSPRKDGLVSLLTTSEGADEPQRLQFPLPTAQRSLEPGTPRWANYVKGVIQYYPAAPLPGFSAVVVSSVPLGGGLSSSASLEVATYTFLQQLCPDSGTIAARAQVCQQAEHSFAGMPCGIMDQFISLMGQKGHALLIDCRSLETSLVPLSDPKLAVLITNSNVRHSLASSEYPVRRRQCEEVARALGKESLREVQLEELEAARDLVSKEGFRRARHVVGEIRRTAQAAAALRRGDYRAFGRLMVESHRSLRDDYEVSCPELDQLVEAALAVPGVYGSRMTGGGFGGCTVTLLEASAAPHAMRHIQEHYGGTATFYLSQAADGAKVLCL
#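 Galactose (100 uM) and ATP (35 uM) were turned over by 5 nM GALK for 1 h at RT. Kinase-Glo Plus then converted the remaining ATP into a luminescent signal.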
# TrxR1 substrate: is turned over as a substrate by rat TrxR1; O89049; purified TrxR1 substrate turnover, NADPH consumption readout; Potency, µM (highest dose often 114 µM), for the others: at the highest dose activity change, negative = substrate turnover; 390,000 compounds, 0.01% hits; further: nearly all actives have a fitted effect of over 50% in size
#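 Rat TrxR1, dispensed at 90 nM, was prereduced with 400 uM NADPH (final) for 5 min at ~22 deg C, then incubated with compound 15 min before 400 uM selenite. A first-read NADPH fluorescence drop versus no-compound background flagged substrates.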
# NPSR antag: blocks cAMP signaling of the human neuropeptide S receptor. Potency, µM (highest dose often 38.3 µM), inactives show at the highest dose activity change, negative = inhibition, hits mostly inhibitors. 220,000 compounds, 1% hits. CHO-NPSR cells, cAMP TR-FRET, antagonist mode. Q6W5P4. AID 1461; further: nearly all actives have a fitted effect of over 50% in size
# rTrxR1 inhibitor: inhibitors of rat thioredoxin reductase 1 | O89049 | recombinant rTrxR1, NADPH fluorescence consumption, selenite substrate | Potency, µM (titrated, usually from 114 µM), for the others: at the highest dose activity change, negative = inhibition, hits mostly inhibitors | 390,000 compounds, 1% hits; further: nearly all actives have a fitted effect of over 65% in size
#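 Rat TrxR1 (90 nM in the dispensed reagent) was pre-reduced with 400 uM NADPH for 5 min at room temperature, then incubated with compound for 15 min. After 400 uM selenite was added, NADPH fluorescence (Ex 340/Em 450 nm) was followed for 8 min.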
# * marks the source's active call; other numbers are inactive results; ? = inconclusive; / = no result shown; [ ] = dose if it differs, or a comment. Rows were chosen to be rich in hits. Some 1.2% of all compounds tested hit in one or more screens of this group. The call rests on the fitted dose curve; in most records, active means well fitted curve in the direction sought with a large enough effect; inconclusive means small, poorly fitted or top-dose-only effect, or another doubt; inactive means no such curve, though single readings can be large; an effect the other way counts as inactive or inconclusive. On the % scale 0 is the no-effect control and ±100 the full control effect; potency means the concentration at half of the fitted maximal effect.
SMILES,GALK inh,TrxR1 substrate,NPSR antag,rTrxR1 inhibitor
Cc1cc(C)n2c(Nc3ccccc3C)c(-c3cccs3)nc2n1,/,8.2%,/,1.0%
Cc1ccc(Cl)cc1NC(=O)C1COc2ccccc2O1 (stereo unspecified),0.0%,4.8%[57.1 µM],/,3.8%[57.1 µM]
COc1cc(/C=C2\CCCc3c2nc2ccccc2c3C(=O)O)cc(Br)c1O,2.2%,-13.1%,/,-22.7%
COc1ccc(CN2CCNC(=O)C2CC(=O)NCc2cc(C)n(C)n2)c(F)c1 (stereo unspecified),0.3%,0.8%,/,39.8µM*
CCN(CC)c1ccc(/C=N/NC(=O)CNC(=O)/C=C/c2ccco2)cc1,2.2%,-3.7%,/,?
COc1ccccc1-n1c(SCC(=O)N(C)C)nnc1-c1ccco1,/,0.2%,/,-6.0%
O=C(CSc1ccc(-c2ccco2)nn1)c1ccccc1,-0.3%,-5.8%,-28.9%[46.1 µM],28.2µM*
CC(=O)O[C@]1(C(C)=O)CC[C@H]2[C@@H]3C=C(Cl)C4=CC(=O)CC[C@]4(C)[C@H]3CC[C@@]21C,-2.6%,2.6%,5.01µM*,12.7%
COc1cc(/C=C2\N=C(c3ccccc3)OC2=O)ccc1OC(C)=O,3.1%,-4.0%,/,-1.3%
Cc1c(N=C2C=C(Br)C(=O)C(Br)=C2)c(=O)n(-c2ccccc2)n1C,-1.6%,7.4%[57.1 µM],-27.5%,?
COc1cc2nc(N3CCCN(C)CC3)nc(N3CCN(C)CC3)c2cc1OC,/,277.1%,/,22.3%
O=C(CSc1ccc(-c2ccco2)nn1)Nc1ccc(F)cc1,4.0%,8.1%,/,31.6µM*
COC(=O)c1ccccc1NC(=O)c1nc(S(=O)(=O)Cc2ccccc2)ncc1Cl,-3.6%,7.8%,/,8.91µM*
Cc1cc(N)ccc1N1CCCC1,-4.4%,-1.5%,-23.7%[46.1 µM],12.6µM*
CCOc1cc(NC(=S)NCCCN2CCOCC2)c(OCC)cc1NC(=O)C(C)C,2.1%,0.6%,8.9%,-35.3%
CCN=c1scc(-c2ccc(F)cc2)n1/N=C/c1ccccn1,5.6%,-0.4%[57.1 µM],-22.5%,22.5%[57.1 µM]
O=C(NCCO)c1ccc2nc(-c3ccco3)c(-c3ccco3)nc2c1,0.8%,-2.6%,-16.0%[46.1 µM],8.91µM*
Nc1c(O)ccc2c1C(=O)c1ccccc1C2=O,3.2%,-8.4%,10µM*,-19.1%
O=c1cc(Br)c(O)c(Br)cc1Br,/,-3.1%,/,3.16µM*
Cc1cc(C)cc(-n2c3nc4ccccc4nc3c3c(=O)n(Cc4ccco4)cnc32)c1,-1.8%,14.6%[57.1 µM],10µM*,-67.7%
O=c1c(CN2CCN(Cc3ccccc3)CC2)coc2ccc(Cl)cc12,2.4%,13.0%,-3.7%[46.1 µM],22.4µM*
COc1cc2nc(N3CCCN(C)CC3)nc(NC3CCN(C)CC3)c2cc1OC,/,104.8%,/,?
Cc1cccc(Cn2nnc3c(=O)[nH]c(C4CCCN(C(=O)c5ccccc5Cl)C4)nc32)c1 (stereo unspecified),/,-1.1%,/,0.4%
O=C(O)/C=C/C(=O)Nc1ccccc1C(=O)Nc1ccccc1,0.2%,-2.2%,6.0%[46.1 µM],39.8µM*
COc1ccc(C(=O)n2nnc3ccccc32)cc1Br,-0.2%,7.3%,-17.0%[46.1 µM],3.98µM*
SMILES,GALK inh,TrxR1 substrate,NPSR antag,rTrxR1 inhibitor
CCN(CC(=O)Nc1ccc(NC(C)=O)cc1)Cc1c(O)ccc2cc(Br)ccc12,13.5%,-0.1%[57.1 µM],/,6.31µM*
CCOc1ccc(CCNC(=O)C2CCCN(c3nnc(C)c4c(C)n(-c5ccccc5)nc34)C2)cc1 (stereo unspecified),/,13.1%,/,7.7%
O=C(Nc1ccc(Cl)cc1Cl)[C@@H]1CC=C[C@@H]2CCN(C3CCCCC3)C(=O)[C@@H]21,/,-9.4%,/,-21.4%
CN(C(=O)COC(=O)c1ccccc1OCC(=O)Nc1ccc(Br)cc1)c1ccccc1,/,5.7%,/,30.0%
O=C(N/N=C/c1ccc(N2CCOCC2)o1)c1ccccc1[N+](=O)[O-],1.8%,-18.1%,-18.1%,8.91µM*
C[C@H](C(=O)OCO/N=[N+](\[O-])N1CCCC1)c1cccc2ccccc12,/,-10.1%,/,17.8µM*
O=c1[nH]c(Nc2ccccc2Cl)cc2ccccc12,/,31.3%,/,39.1%
N#CCCCN1C(=O)C(=C(C#N)C#N)c2ccccc21,-1.4%,-4.3%,55.9%,12.6µM*
Cc1cc(C)n(-c2nc(NC(C)(C)C)nc(NC(C)(C)C)n2)n1,0.7%,4.4%[57.1 µM],-4.4%[46.1 µM],15.2%[57.1 µM]
COc1cc(OC)c(NC(=O)c2noc3c2CSc2ccccc2-3)cc1Cl,/,-5.6%,/,7.08µM*
O=S(=O)(NC(=S)NC1CCCCC1)c1ccccc1,-0.4%,-6.1%,15.4%,3.16µM*
CCOC(=O)/C(=C/c1ccc(OC(=O)c2ccccc2)cc1)C(C)=O,/,-0.1%,-25.1%,14.1µM*
